Assay results published in PubChem BioAssay AID588493 (Sanford-Burnham Center for Chemical Genomics, 2011).
Out of some 360,000 compounds screened, about 2,100 (0.58%) were called active. Many of the other results were omitted from the sample, so actives are more common in it than they were. Values without a mark were called inactive.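 Rule for the calls: active = inhibition at 20 µM, scaled to each plate's controls, above about 33% (limit read from the data); inactive = the rest.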

Biological target: 26S proteasome non-ATPase regulatory subunit 14 (Homo sapiens) (UniProt O00487)
Experiment: Rpn11 (PSMD14) deubiquitinase inhibitors, primary screen, biochemical, fluorescence polarization, uHTS (AID 588493)
Conditions: human 26S proteasome, Ub4-pepOG fluorescence polarization; at 20 µM; stronger effect = higher value; 20S core pre-blocked with epoxomicin

26S proteasome non-ATPase regulatory subunit 14 (Homo sapiens), sequence (O00487 whole entry, looked up): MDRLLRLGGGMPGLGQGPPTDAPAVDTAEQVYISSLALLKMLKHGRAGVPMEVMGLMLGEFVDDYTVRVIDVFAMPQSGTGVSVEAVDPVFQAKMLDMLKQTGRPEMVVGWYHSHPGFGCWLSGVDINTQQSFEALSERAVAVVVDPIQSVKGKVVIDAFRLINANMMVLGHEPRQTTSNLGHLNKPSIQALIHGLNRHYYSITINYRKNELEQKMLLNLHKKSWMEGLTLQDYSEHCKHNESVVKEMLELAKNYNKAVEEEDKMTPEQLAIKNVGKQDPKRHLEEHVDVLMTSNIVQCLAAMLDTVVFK

Structure (SMILES) | inhibition
COc1ccc(OC(C)C(=O)Nc2cccnc2)cc1 (stereo unspecified) | -6%
COc1ccc(CC(=O)Nc2ccc(-c3nnc(-c4ccc(C)cc4)o3)cc2)cc1 | 32.7% (active)
CN(C)S(=O)(=O)c1ccc(C(=O)NCC2(N3CCOCC3)CCCCC2)cc1 | 2.6%
O=C(CSc1nnc(-c2cccnc2)n1CCc1ccccc1)NCc1ccccc1 | -6.8%
COc1cc(OC)cc(C(=O)Nc2ncc3c(n2)CC(C)(C)CC3=O)c1 | 1.2%
Cc1ccc(CSCC2Nc3ccc(C(=O)N4CCN(c5ccc(F)cc5)CC4)cc3NC2=O)cc1 (stereo unspecified) | 109% (active)
Cc1nc2ccc(C(=O)N3CCSCC3)cc2s1 | 93.1% (active)
CC(=O)c1sc(NC(=O)C2=NN(c3ccccc3)C(=O)CC2)nc1C | 1.1%
CC(=O)/C(=N\Nc1ccc(Cl)cc1Cl)Sc1cccc2cccnc12 | 78.5% (active)
CCN(CC)CCn1c2c(c(SCC(=O)Nc3ccc(C(C)C)cc3)nc1=O)CCC2 | 0.3%
CCOC(=O)c1ccc2c(c1)nc(SCC(=O)NC(C)C)n2CC | -1.6%
COc1cc(CO)ccc1OCC(=O)Nc1cccc2ccccc12 | 1.6%
CCCCCCCCCCOC(=O)Cn1c(COc2cccc(OC)c2)[n+](C)c2ccccc21 | 33% (active)
O=C(O)CCCCOn1ccnc1 | -5.3%
O=C(c1ccc2c(c1)N(Cc1ccc(F)cc1)C(=O)CS2)N1CCOCC1 | 1.1%
COCCNC(=S)N/N=C/c1c(C)[nH]c2ccccc12 | 17%
Cc1ccc2[nH]c(C(=O)O)c(NC(=O)c3ccccc3[N+](=O)[O-])c2c1 | 3.4%
COC(=O)c1ccc(C(=O)OC)c(NC(=S)N2CCN(c3ccc(F)cc3)CC2)c1 | -2.6%
COc1ccc(Cl)cc1N(CC(=O)N/N=C/c1ccc(OCC(N)=O)cc1)S(C)(=O)=O | -5.6%
COc1ccc(CCNC2=C(Cl)C(=O)N(Cc3ccccc3)C2=O)cc1OC | -4.9%
CC(C)CC1C(=O)N(Cc2cn(CC3CCCCC3)nn2)CCS(=O)(=O)N1Cc1ccc(-c2ccc(Cl)cc2)cc1 (stereo unspecified) | -2.7%
COc1ccc(NC(=O)Cn2nnc(C(=O)NCCc3ccc(OC)c(OC)c3)c2N)cc1 | 7%
O=C(OCCOCn1cc(Br)c(=O)[nH]c1=O)c1ccccc1 | 0.6%

Structure (SMILES) | inhibition
CN(C)CCOC1c2ccccc2-c2ccccc21 | 95.3% (active)
COCc1c(C(=O)N/N=C\c2cccnc2)nnn1-c1nonc1N | -1.2%
CCCCN(CC)C(=O)c1ccccc1Oc1ccccc1 | -5%
CSc1ccc(C#N)cc1NC(=O)c1cccc(Cl)c1 | 7.6%
CCC[C@@H]1C[C@@]1(CCC)[C@@H](NC(=O)c1ccccc1)c1ccc(C(=O)OC)cc1 | -3.6%
CC(=O)O[C@H]1c2ccccc2-c2ccccc2[C@@H]1OC(C)=O | -2.7%
COC(=O)CCSc1cc([N+](=O)[O-])cc2c1c(C1OCCS1)nn2-c1ccccc1 (stereo unspecified) | 14%
COc1ccc(C2c3[nH]c4ccccc4c3C[C@H]3C(=O)N(CC(C)C)CC(=O)N23)c(OC)c1 (stereo partly specified) | -8.2%
O=[N+]([O-])c1ccc(C(S(=O)(=O)Cc2ccccc2)S(=O)(=O)Cc2ccccc2)cc1 | -4%
Cc1c(NC(=O)CSc2cccc3cccnc23)c(=O)n(-c2ccccc2)n1C | 48.6% (active)
O=C(COC(=O)c1cc(=O)[nH]c2ccccc12)Nc1nc(-c2cccc(Br)c2)cs1 | 1.7%
CSc1ccccc1NC(=O)C(C)N1C(=O)c2ccccc2S1(=O)=O (stereo unspecified) | -7.1%
CCCNC(=O)CCn1nc(-c2ccccc2)c2ccccc2c1=O | -1.2%
COCCCNC(=S)NCCNc1nc2cc(C)c(C)cc2cc1C#N | -1.6%
CCn1cc(C(=O)OCC(=O)Nc2cccc(C)c2)c(=O)c2ccc(C)nc21 | -1.5%
CCS(=O)(=O)C1=NSC2=NC(=O)/C(=C\c3ccc(OS(=O)(=O)c4ccccc4)cc3)C(=N)N21 | 22.6%
NC(=NC(=O)c1ccccc1)C1=C(O)CCC1=O | -7.5%
COC(=O)[C@H](C(C)C)n1c(C)c(C(C)=O)c(C(C)=O)c1C | 3.5%
Cc1cc(C)cc(NC(=S)NCCCN2CCOCC2)c1 | 0.3%
Cc1ccc2c(CN3CCN(S(=O)(=O)c4ccccc4C(F)(F)F)CC3)cc(=O)oc2c1 | 3.9%
Cn1nnnc1SCC(=O)Nc1ccccc1C(=O)NC1CC1 | 5.5%
CCn1c(/C=N/NC(=O)c2ccc(OC)cc2)nc2ccccc21 | -5.8%
Cc1cccc(OCCC(=O)Nc2cc(S(=O)(=O)N3CCCCC3)ccc2N2CCOCC2)c1 | 2%

Structure (SMILES) | inhibition
O=C(COCc1cc(-c2ccc3c(c2)OCO3)on1)N1CCN(c2cccc(Cl)c2)CC1 | 6.1%
COc1ccc2cc(C(=O)C3CCCN(C(=O)c4sc(C)nc4C)C3)ccc2c1 (stereo unspecified) | 5.8%
CCNC(=S)Nc1ccc2c(c1)c(=O)n(C)n2Cc1ccc(Cl)cc1 | 8.6%
O=[N+]([O-])c1ccccc1Nc1ccc(O)cc1 | 0.3%
CCCCC(=O)Nc1nc(C)c(-c2csc(Nc3ccc(Cl)cc3)n2)s1 | 13.9%
O=C(CSc1cccc2cccnc12)N/N=C/c1cccnc1 | 71.4% (active)
C/C(=N/NS(=O)(=O)c1ccccc1)c1ccc(NC(=O)C(F)(F)F)cc1 | -2%
Cc1cccc(C(=O)N2CCC(c3nc4ccccc4s3)CC2)c1 | -7.6%
COc1cccc(CNC(=O)C2CCN(S(=O)(=O)c3cccc4cccnc34)CC2)c1 | 7.6%
COc1ccc2c(c1)c(=Cc1ccc(N(C)C)cc1)c1cc(-c3ccccc3)[n+](C)n12 | 59.4% (active)
CCOc1cc(/C=N/NC(=O)CN2CCCCC2)ccc1O | -1.4%
O=C(NNc1c2ccccc2nc2ccccc12)c1cc2ccccc2cc1O | -5.5%
Cc1ccc2c(c1)nnc1nnc(SCC(=O)O)n12 | -12%
COc1cccc2c1OCC1COc3c(c(=O)n(C)c(=O)n3C)C21 (stereo unspecified) | -1.5%
CC(C)c1c(C(=O)N/N=C/c2ccccc2C(=O)O)nnn1-c1nonc1N | -1.4%
COc1cccc(C2CC(c3ccccc3)=NN2S(=O)(=O)c2ccccc2)c1OC (stereo unspecified) | 1.8%
CN(C)C(=O)c1cccc(-c2cnc3sc(NCc4ccc5c(c4)OCO5)nn23)c1 | -1.9%
CCN(CC(=O)NCc1cccs1)S(=O)(=O)c1ccc(NC(C)=O)cc1 | -1.7%
CCCC1C(c2ccccc2)C(C#N)(C#N)C2(C#N)CC1(N)NC2=O (stereo unspecified) | 3%
O=C(O)C1C2C=CC(O2)C1C(=O)NCCc1cccc(Cl)c1 (stereo unspecified) | 1%
O=C(Oc1ccccc1C(=S)N1CCCCC1)c1cc([N+](=O)[O-])cc([N+](=O)[O-])c1 | 1.8%
Cc1ccc(Nc2nc(N)nc(CSc3nnc(C)s3)n2)cc1 | -0.4%
Cc1ccc(NC(=O)c2c(NC(=O)CCC(=O)O)sc3c2CCCCC3)cc1 | 40.1% (active)

Structure (SMILES) | inhibition
CC(=O)c1sc(N/N=C/c2ccc(C(C)C)cc2)nc1C | 42.3% (active)
O=C(CN1C(=O)CSc2ncccc21)N1CCOCC1 | -4.6%
COc1ccc(C2CC(c3ccccc3)=NN2C(=O)c2ccc(Cl)c([N+](=O)[O-])c2)cc1 (stereo unspecified) | -5%
COc1ccc(NC(=S)N2CCC(NC(=O)c3cccc(F)c3)CC2)cc1 | 6.4%
CCOc1ccc(-n2c(O)c(/C=N/c3ccnn3Cc3ccncc3)c3ccccc3c2=O)cc1 | 76.5% (active)
COC(=O)c1c(NC(=O)CCN2CCOCC2)sc2c1CCCC2 | 6.6%
O=C(CN1CCCC1)Nc1sc2c(c1C(=O)Nc1ccccc1)CCCC2 | -13.4%
CCOC(=O)n1c(SCC(=O)N(CC)CC)nc2ccccc21 | 4%
Cc1cccc(OCc2nnc(SCc3nc4cc(C(F)(F)F)ccc4c(=O)[nH]3)o2)c1 | 46.5% (active)
Cc1cccc(OCc2nnc(SCn3nnc4ccccc4c3=O)o2)c1 | 6.8%
COc1cc(OC)cc(C(=O)NCCCn2ccnc2)c1 | 0.7%
NC(N)=N/N=C/c1ccc(OCc2ccc(Cl)cc2Cl)cc1 | 51.4% (active)
CCCCOC(=O)c1ccc(NC(c2ccc(C)cc2)P(=O)(OC)OC)cc1 (stereo unspecified) | -3.9%
O=C(COC(=O)c1n[nH]c2ccccc12)Nc1ccccc1Br | 0.1%
COC1=C/C(=C/c2c(N)n3nc(CC(=O)N4CCOCC4)sc3nc2=O)C=CC1=O | 46.9% (active)
CC(C)Oc1ccc(/C=C(\NC(=O)/C=C/c2ccco2)C(=O)NCCc2nc3ccccc3[nH]2)cc1 | 53.9% (active)
O=C(CNC(=O)c1ccc(Cl)cc1Cl)NCC(=O)Nc1ccccc1N1CCOCC1 | -2.4%
N#Cc1c(-c2cccs2)nc(SCC(=O)c2ccc(Br)cc2)[nH]c1=O | 68.3% (active)
Cc1c(-c2ccccc2)cn2c1-c1ccc(C)n1CC2 | 44.5% (active)
CC1(C(=O)NS(=O)(=O)c2ccccc2)CCN1C(=O)C1CCCCC1 (stereo unspecified) | -2.7%
N#Cc1ccc(-c2ccc3nccn3c2)cc1 | 1.6%
COc1cccc(CNC(=O)c2nnn(CC(=O)Nc3cc(C)ccc3C)c2N)c1 | -0.5%
